The campaign covered roughly 20,000 compounds. About 660 (3.3%) were called active.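 Rule for the calls: active = enzyme reaction rate more than 3 SD below the solvent-only control wells on the same plate; inactive = the rest.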 Many of the other results were omitted from the sample, so actives are more common in it than they were.

The target in the assay is Ferrochelatase, mitochondrial (Homo sapiens) (UniProt P22830). As to the kind of experiment: inhibitors of human ferrochelatase, primary screen, biochemical, purified FECH, Ni-mesoporphyrin absorbance (AID 1671448). The conditions noted are these: Ni-mesoporphyrin absorbance 550 nm, screened at 10 µM (by protocol).
Sequence of Ferrochelatase, mitochondrial (Homo sapiens) (P22830 whole entry, looked up): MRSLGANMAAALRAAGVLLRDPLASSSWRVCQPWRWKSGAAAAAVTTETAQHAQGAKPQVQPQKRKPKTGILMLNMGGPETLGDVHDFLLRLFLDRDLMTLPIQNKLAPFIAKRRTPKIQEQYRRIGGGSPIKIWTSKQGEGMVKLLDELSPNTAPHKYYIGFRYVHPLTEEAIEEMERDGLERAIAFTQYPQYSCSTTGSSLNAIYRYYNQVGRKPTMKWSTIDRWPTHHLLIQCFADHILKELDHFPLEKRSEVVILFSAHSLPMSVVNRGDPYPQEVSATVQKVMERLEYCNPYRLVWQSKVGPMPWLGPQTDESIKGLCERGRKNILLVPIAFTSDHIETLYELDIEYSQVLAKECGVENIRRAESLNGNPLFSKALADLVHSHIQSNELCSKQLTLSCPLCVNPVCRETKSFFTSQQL
`Cc1ccc(S(=O)(=O)N2CCN(c3cc(-c4ccc(F)cc4)ncn3)CC2)cc1C`: the call was inactive. Consider `CC(NC(=O)CCc1c[nH]c2ccccc12)c1cn2ncsc2n1` (stereo not given), for which the call was inactive. Turning to `COCCN1CCCC(O)(CN2CCN(c3nc4ccccc4o3)CC2)C1=O` (stereo not given), the call was inactive. On to `CCOC(=O)N1CCC(NCc2ccccc2-n2ccnc2C)CC1`, for which the result was inactive.

Turning to `CCN(CC)CCNc1nc(Nc2cccc(C)c2)c2cnn(-c3ccccc3)c2n1`, the molecule was called inactive. Consider `CC(C)CCNC(=O)c1nc[nH]c1C(=O)NCC(C)(C)C`, for which the molecule was called inactive. Turning to `Cc1nnnn1CCCN1CCC(Cc2cccc(C(=O)O)c2)CC1`, the molecule was classed as inactive. For `CCOc1ccc(N2CC(NC(=O)CC)CC2=O)cc1` (stereo not given), the molecule was classed as inactive. Consider `Cc1ccc(C(=O)Nc2nc3n(n2)C(c2ccccc2)C=C(c2ccc(Cl)cc2)N3)cc1` (stereo not given), for which the molecule was called inactive. For `COc1ccc(Nc2cc(C)nc(Nc3ccc(NC(=O)c4ccc(C)cc4)cc3)n2)cc1`, the call was inactive. `O=C(CCn1nnc2ccccc21)N1CCCC(c2ccn[nH]2)C1` (stereo not given): the result was inactive. As for `Cn1nc(-c2ccccc2)c(-c2ccccc2)c(C(=O)Nc2ccc(S(N)(=O)=O)cc2)c1=O`, the molecule was classed as inactive. `O=C1CN(Cc2c(F)cccc2Cl)S(=O)(=O)c2ccccc2N1Cc1ccccc1`: the molecule was called inactive. Consider `CCCCN(C)c1nc(Nc2ccc(OC)cc2)c2cnn(-c3ccccc3)c2n1`, for which the outcome was active. For `Cc1ccc(OCC(=O)Nc2cc(C)nn2-c2ncnc3c2cnn3-c2cccc(C)c2C)cc1`, the molecule was called inactive. Under `Fc1ccc(-c2cc(CNc3nccc(C4CCCC4)n3)no2)cc1` stands “inactive”; under `O=C(c1csc(S(=O)(=O)NCc2ccc(F)cc2)c1)N1CCCC1`, “inactive”; under `COc1cccc2c1OCC(CN1CCC(O)(c3ccc(C)cn3)CC1)=C2`, “inactive”.

Regarding `COc1nc2c(cc1CNC(=O)c1ccncc1F)C(=O)N(C1CCCC1)C2`, the outcome was inactive.

As for `O=S(=O)(NCCCc1nc2ccccc2o1)NCc1ccccc1`, the outcome was inactive. As to `c1ccc(-c2ccc(-c3nccn3CCN3CCOCC3)s2)cc1`, the molecule was classed as inactive.

In the case of `CCc1nc(C)c(C(=O)N2CCN(c3nsc4ccccc34)CC2)o1`, the molecule was called inactive. On to `O=C(Nc1ccccc1)c1cc2n(n1)CCN(Cc1cnc[nH]1)C2`, for which the molecule was classed as inactive. Consider `O=C(Nc1nc2n(n1)C(c1ccc(F)cc1)C=C(c1ccc(Cl)cc1)N2)c1cccnc1` (stereo not given), for which the molecule was called inactive. Under `CC(COc1ccccc1)NCc1nnc(-c2ccccc2)o1` (stereo not given) stands “active”; under `COc1ccc(N2C(=O)CCS2(=O)=O)cc1S(=O)(=O)Nc1ccc(C(C)C)cc1`, “inactive”; under `CC(C)c1nccn1Cc1nc2ccccc2c(=O)[nH]1`, “inactive”. In the case of `CC(Cc1ccc2c(c1)OCO2)CN1CCC(NS(C)(=O)=O)CC1` (stereo not given), the result was inactive. On to `CC(C)CN1CCOC(CCNC(=O)c2cncs2)C1` (stereo not given), for which the result was inactive. Under `O=C(Nc1nc2n(n1)C(c1c(F)cccc1Cl)C=C(c1ccccc1)N2)c1ccc(F)cc1` (stereo not given) stands “inactive”. Under `CSC(C)(C)CC(C)NCC(=O)Nc1ccccc1C` (stereo not given) stands “inactive”.

`COc1ccc(C(=O)N2CCc3[nH]nc(-c4ccc(F)c(F)c4)c3C2)c(O)c1`: the result was inactive. Turning to `Cc1ccc(C2=CC(c3ccc(F)cc3)n3nc(NC(=O)c4cccs4)nc3N2)cc1` (stereo not given), the outcome was inactive. For the molecule `Cc1cc(C)cc(CCC(=O)NC(C)c2n[nH]c(C)n2)c1` (stereo not given), the outcome was inactive. Under `Cc1ccc2c(CC(=O)NCc3csc(C)n3)cc(=O)oc2c1` stands “inactive”.

Take `COc1ccccc1NCc1nc2nc(C(C)C)cc(=O)n2[nH]1`: the call was active. On to `Cc1cc(C)c(-c2c(-c3ccccc3)ncn2CCOCCO)c(C)c1`, for which the call was inactive. With `Cc1cc2cc(C(=O)NCCSCc3nc[nH]c3C)ccc2o1`, the molecule was classed as inactive.

Consider `CCCC(=O)NC1CC(=O)N(c2ccc(OCC)cc2)C1` (stereo not given), for which the call was inactive. For the molecule `Cc1ccc(-c2c(-c3ccccc3)ncn2CCN2CCCC2=O)c(F)c1`, the molecule was classed as inactive.

For `Cc1cccc(NCc2cc(=O)n3[nH]c(-c4ccc(C(C)(C)C)cc4)nc3n2)c1`, the result was inactive. Under `O=C(NCc1ccccc1)c1nc[nH]c1C(=O)NCc1cccc(C(F)(F)F)c1` stands “active”; under `CCC1(CC)CN(C(=O)c2nnc(COC)o2)CCO1`, “inactive”; under `CCCSc1ncc(CN2CCC3(CCC(=O)N(C)CC3)CC2)cn1`, “inactive”. In the case of `COc1ccccc1NC(=O)CN1CCN(Cc2ccccc2C)S1(=O)=O`, the molecule was classed as inactive. Under `Nc1nc2c(c(-c3cccnc3)n1)CN(C(=O)c1cc(F)c(F)c(F)c1)C2` stands “inactive”. Take `Cc1cc(C)cc(Nc2nc(N3CCOCC3)nc3c2cnn3-c2ccccc2)c1`: the molecule was classed as inactive.

`O=C1CN(S(=O)(=O)c2cc(C(=O)N3CCCC3)cs2)c2ccccc2N1`: the call was inactive. `Cc1cc(F)cc(-c2c(-c3ccccc3)ncn2CCN2CCC(O)CC2)c1`: the molecule was called active.

With `COc1cccc2c1OCCCN(C(=O)[C@@H]1Cc3ccccc3N1)C2`, the outcome was inactive. Take `CC(C)c1c(-c2ccccc2)ncn1CC(=O)N1CCNCC1`: the molecule was classed as inactive. Under `Cc1cc(C)n2nc(CN(C(=O)c3ccco3)c3ccc(Cl)cc3)nc2n1` stands “inactive”; under `Cc1ccc(-c2ccnc(-c3ccc(CCC(=O)O)cc3)n2)c(C)n1`, “inactive”; under `CN(CCC1CCCCO1)C(=O)c1ccc(CSc2ncn[nH]2)o1` (stereo not given), “inactive”. For `c1cc(CN2CCOCC2)cc(-c2ccc(NC3CCCC3)nn2)c1`, the molecule was classed as active.

With `Cc1ccsc1CN(CCO)C(=O)c1ccc2c(c1)CCCO2`, the outcome was inactive. Under `Cc1cc(NC(=O)c2ccc(C(C)(C)C)cc2)n(-c2ncnc3c2cnn3-c2ccc(Cl)cc2)n1` stands “inactive”. `COCc1nc2cccnc2n1C1CCN(S(=O)(=O)c2ccc(C)c(C)c2)CC1`: the call was inactive.

Regarding `C=CC[C@@H]1CC=C[C@@H](C)N1C(=O)Cc1c(C)nc(C)[nH]c1=O`, the call was inactive. Regarding `O=C(CN1CCCN(Cc2cccc(F)c2)S1(=O)=O)Nc1ccc(Br)cc1`, the molecule was called inactive. As for `O=C(O)c1cccnc1CN1CCN(Cc2ccc3c(c2)OCO3)CC1`, the molecule was called inactive. For `CCOc1ccc(C(=O)N2CCN(S(=O)(=O)c3cc4c5c(c3)CCN5C(=O)CC4)CC2)cc1`, the call was inactive. Under `Cc1ccccc1CN1CCN(CC(=O)Nc2cccc(Cl)c2C)S1(=O)=O` stands “active”; under `CCCc1c(C)nc2ncnn2c1Sc1ccccc1NC(=O)c1cccs1`, “inactive”; under `CCC(C)N(Cc1ccsc1)C(=O)c1cn2c(n1)CNCC2` (stereo not given), “inactive”. For the molecule `CCc1c(C)nc2ncnn2c1Sc1ccc(NS(=O)(=O)c2cc(OC)ccc2OC)cc1`, the outcome was inactive. In the case of `COC(=O)c1ccc(NC(=O)CN2CCN(Cc3ccc(C)cc3)S2(=O)=O)cc1`, the result was inactive. In the case of `Cc1cccc(Cn2c(=O)c3cnc(-c4ccncc4)nc3n(C)c2=O)c1`, the result was inactive. Under `CCOC1CCN(Cc2cc3cc4c(cc3[nH]c2=O)CCC4)CC1` stands “inactive”; under `Cc1cccc(C(C(=O)NC2CCN(S(C)(=O)=O)CC2)N(C)C)c1` (stereo not given), “inactive”. Under `CCn1c(=O)n(-c2ccc(C)c(C)c2)c2nc(-c3cccc(F)c3F)nc(C(N)=O)c21` stands “inactive”; under `Cc1nc2nc(-c3ccccc3)nn2c(Sc2ccccc2NC(=O)c2ccc(Cl)cc2)c1C`, “inactive”; under `COc1ccc(CNC(=O)N2CCN(c3cc(-c4ccc(OC)cc4)ncn3)CC2)cc1`, “inactive”. Turning to `Cc1noc(C)c1CN(C)Cc1ccc(C2CCCO2)s1` (stereo not given), the call was inactive. For `Cc1ccc(C2=CC(c3ccc(C)cc3)n3nc(NC(=O)c4ccco4)nc3N2)cc1` (stereo not given), the molecule was called active. For `Cc1nc(C(C)C)sc1CNC(=O)c1cn(CC2CCCNC2)nn1` (stereo not given), the molecule was classed as inactive.

Turning to `CCCOc1cccc(-c2c(Nc3ccccc3)oc3c2c(=O)n(C)c(=O)n3C)c1`, the molecule was called inactive. On to `Cc1cccc(CN2CCCN(CC(=O)NCc3ccc(Cl)cc3)S2(=O)=O)c1`, for which the call was inactive.

As to `CNS(=O)(=O)c1ccc(C2NCCc3[nH]cnc32)cc1` (stereo not given), the molecule was classed as inactive. With `CCCc1cc(NCc2ccc(OC)cc2)n2nc(-c3cccnc3)nc2n1`, the molecule was called inactive. In the case of `O=C(O)[C@H]1C[C@@H](O)CCN1C(=O)C1(c2ccc(Cl)cc2)CC1`, the molecule was called inactive. Turning to `Cc1ccc2nc(CNC(=O)Cc3ccc4c(c3)OCO4)[nH]c2c1`, the molecule was classed as inactive. Under `CCc1c(C)nc2ncnn2c1Sc1ccc(NC(=O)CC(C)C)cc1` stands “inactive”; under `CCC(=O)Nc1ccccc1-c1nnc(SC(CC)C(=O)Nc2ccc(OC)cc2)[nH]c1=O` (stereo not given), “inactive”.

Take `Cc1ccnc(C(NC(=O)c2ccccc2-n2cncn2)C2CC2)c1` (stereo not given): the molecule was called inactive. Under `COc1ccc(NC2=NC(C(=O)Nc3cc(OC)ccc3OC)CC(=O)N2)cc1` (stereo not given) stands “inactive”.

With `CCCc1c(C)nc2ncnn2c1Sc1ccc(NS(=O)(=O)c2cc(C)cc(C)c2C)cc1`, the call was inactive. Consider `COc1cccc(CN2CC(=O)N(Cc3cccc(C(F)(F)F)c3)c3ccccc3S2(=O)=O)c1`, for which the outcome was inactive. Regarding `COc1ccccc1C(=O)Nc1cc(C)nn1-c1ncnc2c1cnn2-c1ccc(C)cc1C`, the result was inactive. For the molecule `COc1ccccc1-c1nc(Cn2c(=O)c3cnc(-c4ccc(Cl)cc4)nc3n(C)c2=O)c(C)o1`, the call was inactive.

With `c1ccc(C2CCN(CCn3ccnc3C3CC3)C2)cc1` (stereo not given), the result was inactive. As to `CCCc1cc(Sc2ccc(NC(=O)Nc3cccc(F)c3)cc2)n2ncnc2n1`, the result was inactive.

Consider `CCOC(=O)Cn1c(=O)n(-c2ccc(F)cc2)c2nc(-c3cccs3)nc(C(N)=O)c21`, for which the call was inactive. Turning to `CCCc1c(C)nc2ncnn2c1Sc1ccc(NC(=O)C(C)(C)C)cc1`, the molecule was classed as active. On to `NC(=O)c1cccc(CC2CCN(C(=O)c3cnn4cccnc34)C2)c1` (stereo not given), for which the result was inactive. Take `O=C(CSc1nc(-c2ccco2)nc2cc(=O)[nH]n12)NCCCc1ccccc1`: the molecule was classed as inactive.

For `O=C(Nc1nc2n(n1)C(c1ccc(Cl)cc1)C=C(c1ccc(Cl)cc1)N2)c1ccccc1` (stereo not given), the result was inactive.

On to `CCc1c(C)nc2ncnn2c1Sc1ccc(NC(=O)Cc2cccs2)cc1`, for which the call was inactive. Regarding `CCc1ccc(S(=O)(=O)Nc2ccc(Sc3c(CC)c(C)nc4ncnn34)cc2)cc1`, the result was active.

Turning to `Cc1ccc(CSc2ncc(Cl)c(C(=O)Nc3ccc(S(N)(=O)=O)cc3)n2)cc1`, the molecule was called inactive. Turning to `Cc1ccc(Cn2c(CCNC(=O)Nc3cc(C)ccc3C)nc3cccnc32)cc1`, the molecule was called inactive. For the molecule `CCCc1cc(=O)n2[nH]c(CNc3ccc(C)cc3C)nc2n1`, the molecule was called inactive.

`O=S(=O)(NCCn1c(-c2ccccc2)nc2cccnc21)c1ccc(Br)cc1`: the result was active. Regarding `O=C(NC(Cn1cccn1)c1ccccc1)c1cc2n(n1)CCNC2` (stereo not given), the call was inactive. Take `CN1CCN(Cc2ccc(-n3cccn3)cc2)CC1C(=O)O` (stereo not given): the molecule was called inactive.

The values above are taken from PubChem BioAssay AID1671448 (Corson Lab, School of Medicine, Indiana University, 2021).
